For 23 compounds, outcome and AC50 results are on record in PubChem BioAssay (EPA / NIEHS).

Assay [1] is described as follows: Tanguay_ZF_120hpf_SWIM_legacy: (Legacy) Oregon State University Tanguay Lab 120 Hour Post-fertilization zebrafish Assay for Swim Bladder Malformation (AID 2283654).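 Also: swim bladder malformation in each larva scored yes or no under brightfield.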 In outline:
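Scoring is binary for swim bladder defects at 120 hpf, by brightfield inspection of zebrafish larvae. Embryos were exposed singly from 6 hpf after pronase dechorionation, at 28C with 0.64% DMSO; mortality excluded scoring.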

The nature of assay [2]: Tanguay_ZF_120hpf_TRUN_legacy: (Legacy) Oregon State University Tanguay Lab 120 Hour Post-fertilization zebrafish Assay for Truncated Body (AID 2283655). The method, boiled down: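 Truncated body is recorded as a binary endpoint at 120 hpf by brightfield imaging of wild-type 5D larvae. Exposure runs statically from 6 hpf at 28C with 0.64% DMSO; embryos dying earlier are not scored.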

A short description of assay [3]: Tanguay_ZF_120hpf_NC_legacy: (Legacy) Oregon State University Tanguay Lab 120 Hour Post-fertilization zebrafish Assay for Notochord and Tail Malformation (AID 2283656). The method, boiled down:
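Binary notochord-distortion calls, made by brightfield inspection, form the read-out; activity is fitted in the positive direction against DMSO. Exposure ran statically from 6 to 120 hpf at 28C with 0.64% DMSO.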

Assay [4] is described as follows: CCTE_Padilla_ZF_144hpf_TERATOSCORE: (Legacy) CCTE's 144 Hour Post-fertilization zebrafish Assay Teratoscore, Padilla Lab (AID 2283679; active = hit-call score of the fitted dose curve at least 0.9, where 1 is the maximum; inactive = score below 0.9;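 as to AC50: zebrafish embryos with chorions exposed by immersion from 6-8 hpf to 5 dpf with daily renewal; teratogenicity score from eye scoring of death hatching and malformations at 144 hpf; higher score means more developmental defects relative to DMSO baseline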). The method, boiled down:
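Larvae scored by eye at 144 hpf for death, hatching and malformations after a day in clean Hanks'. Before that, daily-renewed exposure at 80 uM (0.4% DMSO, 26C) from roughly 6-8 hpf through 5 dpf, 4 embryos per chemical.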

The nature of assay [5]: STM_H9_OrnCyssISnorm_ratio: Stemina devTOX quickPredict H9 human embryonic stem cell (hESC)-based Assay for Ornithine (ORN):Cystine (CYSS) Ratio (AID 2283714). In outline: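 Ratio of internal-standard-normalized ornithine to cystine, measured by UPLC-HRMS in spent media from the last 24 h. H9 cells kept pluripotent, dosed 72 h with daily media and compound renewal; DMSO 0.1% serves as baseline.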

A short description of assay [6]: Tanguay_ZF_120hpf_ActivityScore_legacy: (Legacy) Oregon State University Tanguay Lab 120 Hour Post-fertilization zebrafish Assay Score for Activity (AID 2283742).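 As to AC50: dechorionated Tropical 5D wild-type zebrafish embryos held singly per well.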 The method, boiled down: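 Binary scoring of mortality and morphology by brightfield at 24 and 120 hpf, summarised into one activity score from 18 components relative to DMSO. Wild-type Tropical 5D zebrafish, chorion removed at 4 hpf, static exposure 6–120 hpf, 28 °C.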

A short description of assay [7]: Tanguay_ZF_120hpf_TR_legacy: (Legacy) Oregon State University Tanguay Lab 120 Hour Post-fertilization zebrafish Assay for Touch Response (AID 2283667). The method, boiled down:
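Binary touch-response endpoint in larvae at 120 hpf after static waterborne exposure from embryo stage (28°C, 0.64% DMSO vehicle, 5 uM trimethyltin chloride as positive control); embryos dead at 24 or 120 hpf excluded; fitted as gain versus DMSO.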

Assay [8] in a line: CEETOX_H295R_MTT_cell_viability: Viability Assessment in the CeeTox HT-H295R MTT Assay (AID 2283718; active = hit-call score of the fitted dose curve at least 0.9, where 1 is the maximum; inactive = score below 0.9). In outline:
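MTT reduction (0.5 mg/ml, 4 h at 37 C; absorbance at 570 and 650 nm) gave viability as background-corrected percent change versus controls. H295R cells had 48 h forskolin (10 uM) prestimulation, then 48 h chemical exposure at 0.1% DMSO.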

Assay [9] in a line: ArunA_CellTiter_hNP: Viability Assessment in the ArunA Biomedical's Oris Neural Crest (hNC) Cell Migration Assay (AID 2283753). In outline: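 Viability read with CellTiter 96 Aqueous One after 72 h chemical exposure of human hNP1 neuroprogenitors, which were plated on Matrigel in LIF/bFGF medium 16 h beforehand. Endpoint fitted in positive direction relative to DMSO.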
Assay [10] in a line: ArunA_Migration_hNC: ArunA Biomedical's Oris Neural Crest (hNC) Cell Migration Assay (AID 2283755). In outline:
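Calcein-AM fluorescence (ex494 nm/em 517 nm) in the stopper-defined detection zone quantifies migration of hNC cells after 72 h chemical exposure; 60,000 cells/well plated on Matrigel with LIF and bFGF, 16 h pre-incubation. DMSO baseline.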

Assay [11] in a line: ArunA_NOG_NeuriteLength: ArunA Biomedical's Neurite Outgrowth (NOG) Assay for Neurite Length (AID 2283757). In outline: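 Total neurite length per neuron, from traced βIII-tubulin-labelled processes longer than 10 um on viable Hoechst-gated cells, was scored as decrease from DMSO. Cells were hESC (H9)-derived neurons given 48 h chemical exposure immediately after seeding.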

The structures appear in SMILES notation. Results filed as inconclusive are left out. Active and inactive are the calls of the source. The calls were made as follows, unless noted: active = hit-call score of the fitted dose curve at least 0.9, where 1 is the maximum; inconclusive = response in the unintended direction; inactive = score below 0.9.

As for `CN(C)C(=O)C1(N2CCCCC2)CCN(CC[C@@]2(c3ccc(Cl)c(Cl)c3)CN(C(=O)c3ccccc3)CCO2)CC1`, the result in assay [1], in assay [2] and in assay [3] was inactive. In addition, the figures for the AC50 in [4], in assay [5] and in assay [6] were 15 µM (active), 8.17 µM (active) and 16.2 µM (active), respectively.
Turning to `CC1(C)NC(=O)N(c2ccc([N+](=O)[O-])c(C(F)(F)F)c2)C1=O`, the result in assay [1], in assay [2], in assay [3] and in [6] was inactive. Besides, in assay [4], the AC50 (as a rule, the concentration at which the activity in the assay is half-maximal) was 17.2 µM (active).
With `Cc1ccc(C(C)C)cc1`, the compound was classed as inactive in [1], in assay [2], in assay [3], in assay [7] and in assay [6].
As to `CO[C@H]1/C=C/O[C@@]2(C)Oc3c(C)c(O)c4c(O)c(c(/C=N/N5CCN(C)CC5)c(O)c4c3C2=O)NC(=O)/C(C)=C\C=C\[C@H](C)[C@H](O)[C@@H](C)[C@@H](O)[C@@H](C)[C@H](OC(C)=O)[C@@H]1C`, the outcome in assay [1], in assay [2], in [7], in [8] and in [6] was inactive. In assay [5], the AC50 is 4.04 µM (active).
For the compound `CCCC(=O)OCCC(C)C`, the call in assay [1], in [2], in assay [3] and in [6] was inactive.
Turning to `COCC(C)OCC(C)OCC(C)O` (stereo unspecified), the call in assay [1], in [2], in assay [3], in assay [7] and in assay [6] was inactive.
In the case of `CC(C)(C)c1cc(/C=C2\SC(N)=NC2=O)cc(C(C)(C)C)c1O`, the compound was classed as inactive in [1], in assay [2], in assay [7] and in [8]. For the same compound, the AC50 was 4.17 µM (active) in assay [4], 3.33 µM (active) in [5] and 47.2 µM (active) in [6].
In the case of `O=C(O)c1ccccc1-n1cc(C(=O)O)c(=O)c2cc(Nc3c(F)cc(F)cc3Cl)c(Cl)cc21`, the result in [1], in [3], in assay [7] and in assay [6] was inactive.
For the compound `Cc1ccc2oc(CN(Cc3ccccc3)C(=O)Nc3c(F)cc(F)cc3F)c(-c3ccc(Cl)cc3)c2c1`, the result in assay [2], in assay [3], in assay [7], in assay [4], in assay [8] and in assay [6] was inactive.
Regarding `CCN(Cc1cccc(S(=O)(=O)O)c1)c1ccc(C(=C2C=CC(=[N+](CC)Cc3cccc(S(=O)(=O)O)c3)C=C2)c2ccccc2S(=O)(=O)[O-])cc1`, the call in assay [2], in [7], in [4] and in [6] was inactive.
Turning to `c1ccc2ccccc2c1`, the compound was called inactive in [1], in assay [2], in assay [3], in assay [7] and in assay [6].
In the case of `CCCCOC(=O)CC(CC(=O)OCCCC)(OC(C)=O)C(=O)OCCCC`, the outcome in assay [1], in [2], in assay [7] and in assay [6] was inactive. The AC50 in assay [4] is 4.96 µM (active).
In the case of `CCCCCCCCOc1ccc(C(=O)c2ccccc2)c(O)c1`, the result in assay [1], in assay [2], in [3], in assay [8] and in assay [6] was inactive.
With `CC(C)(c1cc(Br)c(O)c(Br)c1)c1cc(Br)c(O)c(Br)c1`, the call in assay [2], in [3], in [7], in assay [5], in assay [8] and in [9] was inactive. The compound was called inactive in [10] and in assay [11]. Further, the results for the AC50 in assay [4] and in assay [6] were 4.24 µM (active) and 1.99 µM (active), respectively.
In the case of `O=c1ccc2ccccc2o1`, the compound was classed as inactive in [2], in assay [3], in assay [7], in [4] and in [6].
As to `Clc1ccccc1C(c1ccccc1)(c1ccccc1)n1ccnc1`, the compound was called inactive in [1], in assay [3], in assay [8] and in assay [6]. Also, the AC50 in [7] was 25 µM (active); in [4], 1.53 µM (active).
Regarding `O=C(OCCCCCCOC(=O)c1ccccc1)c1ccccc1`, the outcome in assay [2], in assay [3], in assay [7] and in [6] was inactive. Further, the AC50 in assay [4] is 12.9 µM (active).
For `CC(O)CC(C)(C)O` (stereo unspecified), the compound was called inactive in [1], in assay [2], in [3], in assay [4] and in [6].
As for `O=C=NCCCCCCN=C=O`, the result in assay [2], in [5] and in [6] was inactive.
Turning to `c1ccc(C[n+]2cccc3ccccc32)cc1`, the call in assay [2], in [3], in assay [7], in assay [4], in [8] and in assay [6] was inactive.
Take `CC1=CC(=O)/C(=C(/C)O)C(=O)O1`: the compound was classed as inactive in [2], in [3], in [4] and in [6].
As to `CCO[Si](CCCNC(N)=O)(OCC)OCC`, the call in assay [1], in [2], in assay [3], in assay [7] and in assay [6] was inactive.
As to `Cc1cccc2ccccc12`, the call in assay [1], in assay [2], in assay [3], in assay [7] and in [6] was inactive.
